Data published in PubChem BioAssay AID686978 (National Center for Advancing Translational Sciences (NCATS), 2013).
Out of some 420,000 compounds screened, about 64,000 (15%) were called active. About 27% were inconclusive and are not listed. The call rests on the fitted dose curve; in most records, active means well fitted inhibition curve with a large enough effect; inconclusive means small, poorly fitted or top-dose-only effect; inactive means flat fitted curve, though single readings scatter. These entries were drawn from the full list. Entries that show only a call come without a potency.

Experiment: qHTS for Inhibitors of human tyrosyl-DNA phosphodiesterase 1 (TDP1): qHTS in cells in absence of CPT; further: nearly all actives have a fitted effect of over 55% in size
Conditions: DT40 Tdp1-/- hTDP1 cells, no CPT, ATP luminescence, 48 h; activity change, negative = growth inhibition: at 46.2 µM (top of the series)
Method in brief: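 Camptothecin absent (DMSO only). Human TDP1-complemented DT40 knockout cells, 400 cells/well, 37 °C for minimum 48 hr; ATP measured via CellTiter-Glo, 30 min dark incubation, luminescence.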
Potency means the concentration at half of the fitted maximal effect.

Row | Compound | Potency
1 | Cc1nn(C)c(C)c1S(=O)(=O)N1CCC(CO)(Cc2ccc(Cl)cc2)CC1 | 16.4 µM (active)
2 | CCOc1ccccc1-n1c(SCC(=O)NCc2ccco2)nnc1-c1ccncc1 | inactive
3 | CCOc1ccc(C2c3[nH]c4ccccc4c3CCN2Cc2cn(CC)nc2C)cc1 (centres undefined) | inactive
4 | CCCNC(=O)C1(C)CCN(C(=O)c2ccccc2OC(F)(F)F)C1 (centres undefined) | inactive
5 | CN=c1scc(-c2cc(OC)ccc2OC)n1/N=C/c1c(C)[nH]c2ccccc12 | 16.4 µM (active)
6 | COCCCNC(=O)Cn1cc(C(=O)C2CC2)c2ccccc21 | inactive
7 | Cc1ccc(-c2cc(C(=O)N3CCc4ccccc4C3)no2)cc1 | inactive
8 | CCCCSc1nnc2c(n1)OC=Nc1ccccc1-2 | inactive
9 | O=C(CC1CCCCC1)NCc1ccccc1 | inactive
10 | Cc1ccc2nc(COc3cccc(NC(=O)Nc4ccc(C)c(Cl)c4)c3)cc(=O)n2c1 | inactive
11 | CC(C)(C)n1ncc2c(=O)n(Cc3ccc(Cl)cc3)cnc21 | 23.1 µM (active)
12 | COc1ccc(N2CCN(S(=O)(=O)c3cc(Br)cnc3N)CC2)cc1 | inactive
13 | O=C(Nc1nnc(SCc2ccccc2Cl)s1)c1cccc([N+](=O)[O-])c1 | inactive
14 | CCNC(=O)C1CCCN(C(=O)c2cc(F)ccc2C)CC1 (centres undefined) | inactive
15 | O=C(Cc1ccccc1)NCC1OCCc2ccccc21 (centres undefined) | inactive
16 | Cn1c(=O)c2c(nc(N/N=C/c3cccs3)n2Cc2ccc(Br)cc2)n(C)c1=O | 23.1 µM (active)
17 | O=C(CSc1ncnc2c1nnn2Cc1ccc(F)cc1)NC1CCCC1 | inactive
18 | Cc1ccc(CN2CCNC(=O)C2CC(=O)NCc2csc(C(C)C)n2)cc1 (centres undefined) | inactive
19 | CCN(CC)S(=O)(=O)c1ccc(NC(=O)c2cccnc2Cl)c(NC(=O)c2cccnc2Cl)c1 | inactive
20 | O=C(Cc1ccc(S(=O)(=O)N2CCOCC2)s1)Nc1ccc(Br)c(C(F)(F)F)c1 | 25.9 µM (active)
21 | Cn1c(C(=O)OC(C(=O)NC2CCCCC2)c2ccccn2)cc2sccc21 (centres undefined) | inactive
22 | C=CCNc1scc(-c2ccccc2)[n+]1CC=C | inactive
23 | OCC[C@H]1C[C@@H](O)[C@H](O)[C@@]2(OCCc3ccccc32)O1 | inactive
24 | COc1ccccc1C(=O)N[C@@H]1c2ccccc2C2(CCN(C(=O)c3csnn3)CC2)[C@H]1OC | inactive
25 | C=CCn1c(CSc2nc3ccccc3s2)nnc1SCC(=O)NCc1ccco1 | inactive
26 | C=CCn1c(SCc2ccc(C(=O)NCCO)cc2)nc2ccccc2c1=O | inactive

Row | Compound | Potency
27 | C/C(=N\Nc1ccc(Cl)nn1)c1ccccc1O | 0.58 µM (active)
28 | Cc1cccc(CSc2ccc(-c3cccs3)nn2)c1 | inactive
29 | CCOC(=O)C1=CN(Cc2ccc(Br)cc2)S(=O)(=O)N(C)C1C (centres undefined) | inactive
30 | C=CS(=O)c1sc(Cl)c(N2CCOCC2)c1[N+](=O)[O-] (centres undefined) | 1.03 µM (active)
31 | CC(CC(=O)Nc1cc(C(F)(F)F)ccc1Cl)c1ccccc1 (centres undefined) | inactive
32 | Cc1ccc(Oc2ccc3c(c2)C(=O)N(c2cccc4cccnc24)C3=O)cc1 | inactive
33 | CC(=O)Nc1cccc(/C(C)=N/NC(=O)c2c(-c3ccccc3Cl)noc2C)c1 | 13 µM (active)
34 | CCc1c(O)nc(SCC(=O)Nc2ccccc2)n(C(C)CC)c1=O (centres undefined) | inactive
35 | COCCn1c(C)cc(C(=O)CSc2nnc(C3CC3)n2C2CC2)c1C | inactive
36 | CN(C)Cc1c(C(=O)N/N=C/c2ccccc2OCc2ccc(F)cc2)nnn1-c1nonc1N | inactive
37 | CCC(=O)c1ccc(OCC(O)CN2CCN(c3cccc(C(F)(F)F)c3)CC2)cc1 (centres undefined) | 25.9 µM (active)
38 | COc1cc(C(=O)Nc2ccc(OCc3cc(=O)n4cc(C)sc4n3)cc2)cc(OC)c1OC | inactive
39 | Cc1ccccc1NC(=O)c1ccccc1 | inactive
40 | Cc1ccc2c(c1)C1CN(C)CCC1N2C(=S)Nc1ccc(Cl)cc1Cl (centres undefined) | inactive
41 | CC(=O)NN=C(C)c1ccc(NC(=O)C2CC2)cc1 | inactive
42 | Cn1c(C(=O)O)ccc1S(=O)(=O)N(Cc1ccccc1)Cc1ccccc1 | inactive
43 | Cc1c(C(=O)Nc2ccccc2Cl)oc2ccc(S(=O)(=O)N3CCC4(CC3)OCCO4)cc12 | inactive
44 | Cc1cc(C)n(CCC(=O)N2CCN(S(=O)(=O)c3ccc(C)c(C)c3)CC2)n1 | inactive
45 | CCOc1ccc(Br)cc1S(=O)(=O)N1CCC(C(=O)O)CC1 | inactive
46 | O=C(/C=C/c1ccccc1Cl)Nc1ccc(S(=O)(=O)Nc2ncccn2)cc1 | inactive
47 | O=C(NCc1nnnn1-c1ccc(Cl)cc1)c1ccc2c(c1)OCO2 | inactive
48 | CN(C)Cc1c(C#N)c2ccccc2n1C | inactive
49 | COc1ccc(-c2nnn(CC(=O)N(CCO)C(C(=O)NC3CCCC3)c3ccc(F)cc3)n2)cc1 (centres undefined) | inactive
50 | CCOCCn1ccc2c(OCC(=O)NCc3ccc(C)cc3)cccc2c1=O | inactive
51 | O=C(CN(C(=O)c1csnn1)c1cccc(Cl)c1)NC1CCCC1 | inactive
52 | O=S(=O)(Nc1ccc(-n2cnnn2)cc1)c1ccc(Cl)cc1 | inactive

Row | Compound | Potency
53 | O=c1[nH][nH]c(C(F)(F)F)c1C=NCc1ccccc1Cl | inactive
54 | COc1ccc(N2CCN(CCNC(=O)Nc3cc(Cl)ccc3Cl)CC2)cc1 | inactive
55 | Cc1ccc(NC(=O)N2CCC(O)(c3cccnc3)CC2)cc1 | inactive
56 | CCN1CCc2nc(NC(=O)c3cc(F)c(F)cc3Cl)sc2C1 | inactive
57 | Cc1ccc(OCCSc2nc(-c3cccs3)nc3cc(=O)[nH]n23)cc1Cl | 29.1 µM (active)
58 | COc1ccc(C2C3=C(CCCC3=O)N(CC(=O)O)C3=C2C(=O)CCC3)cc1 | inactive
59 | CCC(c1nnnn1C1CCCC1)N(Cc1cccs1)Cc1cc2cccc(C)c2[nH]c1=O (centres undefined) | 18.4 µM (active)
60 | CCOC(=O)c1sc(-c2cccc([N+](=O)[O-])c2)cc1N | inactive
61 | Cc1ccc2[nH]c(=O)c(CC(=O)O)c(-c3ccccc3)c2c1 | inactive
62 | COc1ccccc1NC(=O)c1cc(N2C(=O)C3C4CCC(C4)C3C2=O)ccc1Cl (centres undefined) | inactive
63 | COc1ccc(CN2CCC(n3nccc3NC(=O)CCCc3ccccc3)CC2)cc1C | 29.1 µM (active)
64 | CC1CCN(C(NC(=O)c2ccco2)C(=O)c2ccccc2)CC1 (centres undefined) | inactive
65 | O=C(CO/N=C/c1ccccc1O)NNC(=O)c1ccccc1Cl | 0.184 µM (active)
66 | O=C(COC(=O)c1ncc(Cl)c(Cl)c1Cl)NCc1cccs1 | inactive
67 | Cc1cc(NC(=O)CSc2ncc(C(F)(F)F)cc2Cl)no1 | inactive
68 | Cc1c(Cl)c([N+](=O)[O-])nn1Cc1ccc(C(=O)N/N=C\c2cc(Cl)ccc2O)o1 | 4.61 µM (active)
69 | N/C(Cc1ccc([N+](=O)[O-])cc1)=N\OC(=O)C1CCCCC1 | inactive
70 | CS(=O)(=O)N1CCN(c2ccc(C(=O)NC3C4CC5CC(C4)CC3C5)cc2[N+](=O)[O-])CC1 (centres undefined) | 23.1 µM (active)
71 | Nc1nc(SC23CC4CC(CC(C4)C2)C3)ns1 | inactive
72 | COc1cc(OC)cc(C(=O)Nc2ncc3c(n2)CC(C)(C)CC3=O)c1 | inactive
73 | CN(CC(=O)O)C(=O)c1ccccc1 | inactive
74 | CC(C)N1CCc2c(sc(NC(=O)Cc3ccccc3)c2C#N)C1 | inactive
75 | Cc1ccc(-n2nc3c(c2NC(=O)CCC2CCCCC2)CS(=O)C3)cc1 (centres undefined) | inactive
76 | CN(C)c1ccc(C2Nc3ccccc3C(=O)N2NS(=O)(=O)c2ccccc2)cc1 (centres undefined) | inactive
77 | O=C(NNC(=O)C1CCC1)c1ccccc1 | inactive
78 | CCN(CC)S(=O)(=O)c1ccc(Cl)c(C(=O)NCCN2CCOCC2)c1 | inactive

Row | Compound | Potency
79 | Cc1nc(CC(=O)NNS(=O)(=O)c2ccc(F)c(Cl)c2)cs1 | inactive
80 | C/C(CC(=O)N1CCN(C=O)CC1)=N\NC(=O)c1ccc(Br)cc1 | inactive
81 | CNc1nc2c(C)cccn2c(=O)c1C=Nc1ccc(OC)cc1 | inactive
82 | COc1ccc(N(CCC#N)S(=O)(=O)c2ccc(Cl)cc2)cc1 | inactive
83 | CSc1ccc(C#N)cc1NC(=O)c1ccc(Cl)cc1 | inactive
84 | Cc1oc2ncnc(N3CCCCC3)c2c1C(=O)N1CCN(c2cccc(Cl)c2)CC1 | 16.4 µM (active)
85 | Cc1cc2c(cc1C)N(C(=O)CN1C(=O)c3ccccc3C1=O)C(C)(C)c1ssc(=S)c1-2 | 25.9 µM (active)
86 | CCCc1nc2c(C)cc(-c3nc4ccccc4n3C)cc2n1Cc1ccc(-c2ccccc2C(=O)O)cc1 | inactive
87 | CN(C)CCOC(=O)C(c1ccccc1)C1(O)CCCC1 (centres undefined) | inactive
88 | CC(C)c1ccc(C2C(C#N)=C(N)Oc3c2oc(CO)cc3=O)cc1 (centres undefined) | inactive
89 | O=C(N/N=C/c1ccc(OCC2COCCO2)cc1)c1ccc(Br)cc1 (centres undefined) | 18.4 µM (active)
90 | COc1ccc(CCNCc2c(C(=O)O)c(C)n(Cc3cccc(C)c3)c2C)cc1OC | inactive
91 | Cc1cc(C)c(S(=O)(=O)c2ccc(F)cc2C)c(=O)[nH]1 | inactive
92 | CCOC(=O)N1CCC(NC(=O)C(C)n2c3ccccc3c3cnn(C)c(=O)c32)CC1 (centres undefined) | inactive
93 | O=C(O)/C=C/c1ccc(S(=O)(=O)N2CCCCCC2)cc1 | inactive
94 | N#CC1=C(N)Oc2cc(N)ccc2C1c1ccccc1 (centres undefined) | 18.4 µM (active)
95 | COc1ccc(NC(=O)CN(C)C(=O)c2cccc(S(=O)(=O)N3CCN(c4ccccc4)CC3)c2)cc1 | 20.6 µM (active)
96 | COc1ccc(N(Cc2cc3cc(OC)ccc3[nH]c2=O)S(C)(=O)=O)cc1 | inactive
97 | CCCCC(NS(=O)(=O)c1ccc(C)cc1)C(=O)Oc1ccc2c3c(c(=O)oc2c1)CCC3 (centres undefined) | inactive
98 | Cn1c(=O)c2c(n3c4ccccc4nc13)NC(=O)CC2c1cccc(Cl)c1 (centres undefined) | inactive
99 | COc1ccc(CN(CC(=O)NC2CCCC2)C(=O)CCC(=O)Nc2cc(C)on2)cc1 | inactive
100 | COc1ccc(CNS(=O)(=O)c2cc3c4c(c2)CCN4C(=O)CC3)cc1 | inactive
101 | COc1ccc(C(=O)NCC[N+](C)(C)C)cc1 | inactive
102 | O=C(CCNC(=O)Cn1ccc2ccccc2c1=O)NCCC1=CCCCC1 | inactive
103 | CC(C)(C)NC(=O)COc1ccc(CNc2ccc3[nH]c(=O)[nH]c3c2)cc1 | inactive
104 | COc1cc(OC)cc(C(=O)NCCCn2ccnc2)c1 | inactive
